For some of these results: Measured potencies and affinities stand elsewhere.

Our source for the Percent Effect values is ChEMBL document CHEMBL3988442, “University of Dundee, Small-Polar-MMV Screening Library” (2021).

Common to all, as to parameters: scale not given: direction of the effect not stated beside the values
Assay [1] has as its target Protein translocase subunit SecA (Escherichia coli (strain K12)) (UniProt P10408). Description: Assay to Identify E. coli SecA ATPase Inhibitors. It is filed as functional. The following applies: 30 µM.
Assay [2] deals with T1, Ubiquitin-activating enzyme e1, putative (Leishmania donovani (strain BPK282A1)) (UniProt E9BSI1).
T1 sequence (whole entry): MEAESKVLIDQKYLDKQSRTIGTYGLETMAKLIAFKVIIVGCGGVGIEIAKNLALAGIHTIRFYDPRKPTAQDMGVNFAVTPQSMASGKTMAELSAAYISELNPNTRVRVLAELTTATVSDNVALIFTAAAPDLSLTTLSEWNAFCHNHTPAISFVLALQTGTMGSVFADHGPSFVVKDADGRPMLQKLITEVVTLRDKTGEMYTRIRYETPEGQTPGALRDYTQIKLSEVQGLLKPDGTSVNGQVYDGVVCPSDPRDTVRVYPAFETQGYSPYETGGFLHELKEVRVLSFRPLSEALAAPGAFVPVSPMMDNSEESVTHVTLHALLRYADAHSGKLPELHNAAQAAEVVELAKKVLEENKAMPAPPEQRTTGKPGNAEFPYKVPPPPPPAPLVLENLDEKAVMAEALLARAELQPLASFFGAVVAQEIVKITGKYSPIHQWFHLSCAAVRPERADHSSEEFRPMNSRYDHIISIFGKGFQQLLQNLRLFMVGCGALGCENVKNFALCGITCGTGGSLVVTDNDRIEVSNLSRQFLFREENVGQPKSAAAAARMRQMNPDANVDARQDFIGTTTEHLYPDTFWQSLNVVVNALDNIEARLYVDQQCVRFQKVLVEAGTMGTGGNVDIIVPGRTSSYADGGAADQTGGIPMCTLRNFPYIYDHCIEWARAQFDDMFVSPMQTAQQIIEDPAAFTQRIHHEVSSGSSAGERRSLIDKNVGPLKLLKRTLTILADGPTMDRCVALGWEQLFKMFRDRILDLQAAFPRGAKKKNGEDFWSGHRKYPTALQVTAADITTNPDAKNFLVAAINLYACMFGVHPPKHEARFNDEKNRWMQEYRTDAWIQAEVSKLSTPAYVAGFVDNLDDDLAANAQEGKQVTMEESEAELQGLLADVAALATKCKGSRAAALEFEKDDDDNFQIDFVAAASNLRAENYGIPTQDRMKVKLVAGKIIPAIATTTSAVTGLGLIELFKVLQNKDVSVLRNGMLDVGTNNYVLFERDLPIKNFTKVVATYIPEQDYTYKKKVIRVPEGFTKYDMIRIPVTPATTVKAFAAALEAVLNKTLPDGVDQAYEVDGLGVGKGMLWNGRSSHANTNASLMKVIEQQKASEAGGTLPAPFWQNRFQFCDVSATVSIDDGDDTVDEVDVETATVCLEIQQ
Description: Leishmania donovani Ubiquitin Activating Enzyme (LdE1). It counts as functional. The note with it: 30 µM.

Assay [3] concerns the target AMP-activated protein kinase, AMPK (Homo sapiens) (UniProt P54646+O43741+P54619+Q9UGJ0+Q9Y478+Q13131+Q9UGI9). The assay is described as follows: AMP-dependent Kinase enzyme assay. An in vitro enzyme assay that detects ADP turnover that is directly proportional to AMPK activity. This uses naive AMPK that is activated during the assay with MK-8722. The following applies: 30 µM. It counts as functional.

The target of assay [4] is Sialic acid-binding Ig-like lectin 9 (Homo sapiens) (UniProt Q9Y336). The assay is described as follows: Hs-Siglec9 ALPHAscreen SOP 20170721. The note with it: 10 µM.
Sequence of Sialic acid-binding Ig-like lectin 9 (Homo sapiens) (Q9Y336 whole entry): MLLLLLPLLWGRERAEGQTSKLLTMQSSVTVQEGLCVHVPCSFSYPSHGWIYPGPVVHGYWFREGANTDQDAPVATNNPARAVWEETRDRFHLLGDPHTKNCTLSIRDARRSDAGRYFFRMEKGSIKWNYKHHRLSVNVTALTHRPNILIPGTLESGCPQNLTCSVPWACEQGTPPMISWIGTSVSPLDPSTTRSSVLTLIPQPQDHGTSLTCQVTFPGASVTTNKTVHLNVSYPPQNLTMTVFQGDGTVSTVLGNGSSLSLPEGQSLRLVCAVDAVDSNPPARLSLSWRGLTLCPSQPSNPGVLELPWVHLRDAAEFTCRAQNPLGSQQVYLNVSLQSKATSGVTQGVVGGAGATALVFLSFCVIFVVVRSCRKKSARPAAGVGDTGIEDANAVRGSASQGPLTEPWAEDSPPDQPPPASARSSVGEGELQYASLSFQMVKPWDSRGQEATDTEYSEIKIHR
Another assay has as its system Trypanosoma cruzi. Description: Trypanosoma cruzi phosphomannomutase and mannose-1-phosphate guanylyltransferase assay. It is filed as functional. The following applies: 10 µM.
Assay [5] deals with T2, Arginase-2, mitochondrial (Homo sapiens) (UniProt P78540).
T2 sequence (whole entry): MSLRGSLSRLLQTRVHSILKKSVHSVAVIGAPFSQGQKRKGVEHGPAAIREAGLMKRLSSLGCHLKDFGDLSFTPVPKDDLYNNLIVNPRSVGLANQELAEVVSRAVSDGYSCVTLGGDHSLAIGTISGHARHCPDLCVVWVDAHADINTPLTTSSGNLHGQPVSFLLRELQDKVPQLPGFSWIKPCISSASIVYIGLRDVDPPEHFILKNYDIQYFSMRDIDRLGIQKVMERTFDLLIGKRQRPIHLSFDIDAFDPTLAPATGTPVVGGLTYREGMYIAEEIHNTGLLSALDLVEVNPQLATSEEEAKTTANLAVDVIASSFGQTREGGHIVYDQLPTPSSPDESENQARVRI
The assay is described as follows: in vitro enzyme assay to detect the production of urea directly proportional to the activity of Arginase II. Further: in the data most compounds retested in dose-response had high values. It counts as functional. The note with it: 33.3 µM.

In assay [6] the target is T3, Proteasome subunit beta (Trypanosoma cruzi) (UniProt O96673).
T3 sequence (whole entry): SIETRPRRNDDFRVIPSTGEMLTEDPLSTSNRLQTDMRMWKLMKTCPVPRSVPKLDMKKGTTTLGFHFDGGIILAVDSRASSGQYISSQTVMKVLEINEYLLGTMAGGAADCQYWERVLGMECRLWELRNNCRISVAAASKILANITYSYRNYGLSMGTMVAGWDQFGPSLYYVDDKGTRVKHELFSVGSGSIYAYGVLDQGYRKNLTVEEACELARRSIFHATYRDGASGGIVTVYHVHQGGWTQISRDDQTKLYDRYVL
The assay is described as follows: Trypanosoma cruzi proteasome chymotrypsin-like activity (TcProtChymo) assay. Further: in the data most compounds retested in dose-response had high values. The note with it: 9.37 µM. It is filed as functional.

The species entered for the next assay is Homo sapiens. Description: To identify inhibition of the IFN signalling (Jak-Stat) pathway via expression of an eGFP reporter gene under the control of an IFN-stimulated response element (ISRE) containing MxA promoter. It counts as functional. The following applies: 30 µM.
Assay [7] concerns the target T4, Tyrosyl-tRNA synthetase, putative (Trypanosoma cruzi (strain CL Brener)) (UniProt Q4DSP6).
T4 sequence (whole entry): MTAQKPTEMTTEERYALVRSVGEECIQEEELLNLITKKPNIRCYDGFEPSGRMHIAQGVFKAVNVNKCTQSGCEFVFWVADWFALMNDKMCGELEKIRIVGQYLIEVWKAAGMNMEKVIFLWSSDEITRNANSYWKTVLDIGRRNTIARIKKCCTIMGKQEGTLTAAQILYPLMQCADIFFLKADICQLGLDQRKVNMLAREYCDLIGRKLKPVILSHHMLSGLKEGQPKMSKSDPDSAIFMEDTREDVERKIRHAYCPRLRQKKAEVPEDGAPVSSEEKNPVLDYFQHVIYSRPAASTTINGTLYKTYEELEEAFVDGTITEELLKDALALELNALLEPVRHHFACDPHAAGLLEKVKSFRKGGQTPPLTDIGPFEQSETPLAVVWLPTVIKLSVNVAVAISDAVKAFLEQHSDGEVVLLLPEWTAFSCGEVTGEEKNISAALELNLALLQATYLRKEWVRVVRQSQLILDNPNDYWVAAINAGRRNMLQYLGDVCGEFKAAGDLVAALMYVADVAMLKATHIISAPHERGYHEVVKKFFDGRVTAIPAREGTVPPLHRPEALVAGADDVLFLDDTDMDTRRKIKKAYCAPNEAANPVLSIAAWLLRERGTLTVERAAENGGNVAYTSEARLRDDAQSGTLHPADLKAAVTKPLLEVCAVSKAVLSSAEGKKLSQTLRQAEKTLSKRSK
Description: Trypanosoma cruzi tyrosyl tRNA synthetase (TcYRS) _High Tyrosine SOP. Further: in the data most compounds retested in dose-response had high values. The note with it: 30 µM. It counts as functional.

In assay [8] the target is T4, Tyrosyl-tRNA synthetase, putative (Trypanosoma cruzi (strain CL Brener)). Description: Trypanosoma cruzi tyrosyl tRNA synthetase (TcYRS) SOP. It is filed as functional. The note with it: 30 µM.
The target of assay [9] is Chromo domain-containing protein 1 (Saccharomyces cerevisiae (strain ATCC 204508 / S288c) (Baker's yeast)) (UniProt P32657). Description: ScCHD-1 Enzyme Inhibition Assay. Further: in the data most compounds retested in dose-response had high values. It is filed as functional. The following applies: 30 µM.
Sequence of Chromo domain-containing protein 1 (Saccharomyces cerevisiae (strain ATCC 204508 / S288c) (Baker's yeast)) (P32657 whole entry, the tested form may be a part): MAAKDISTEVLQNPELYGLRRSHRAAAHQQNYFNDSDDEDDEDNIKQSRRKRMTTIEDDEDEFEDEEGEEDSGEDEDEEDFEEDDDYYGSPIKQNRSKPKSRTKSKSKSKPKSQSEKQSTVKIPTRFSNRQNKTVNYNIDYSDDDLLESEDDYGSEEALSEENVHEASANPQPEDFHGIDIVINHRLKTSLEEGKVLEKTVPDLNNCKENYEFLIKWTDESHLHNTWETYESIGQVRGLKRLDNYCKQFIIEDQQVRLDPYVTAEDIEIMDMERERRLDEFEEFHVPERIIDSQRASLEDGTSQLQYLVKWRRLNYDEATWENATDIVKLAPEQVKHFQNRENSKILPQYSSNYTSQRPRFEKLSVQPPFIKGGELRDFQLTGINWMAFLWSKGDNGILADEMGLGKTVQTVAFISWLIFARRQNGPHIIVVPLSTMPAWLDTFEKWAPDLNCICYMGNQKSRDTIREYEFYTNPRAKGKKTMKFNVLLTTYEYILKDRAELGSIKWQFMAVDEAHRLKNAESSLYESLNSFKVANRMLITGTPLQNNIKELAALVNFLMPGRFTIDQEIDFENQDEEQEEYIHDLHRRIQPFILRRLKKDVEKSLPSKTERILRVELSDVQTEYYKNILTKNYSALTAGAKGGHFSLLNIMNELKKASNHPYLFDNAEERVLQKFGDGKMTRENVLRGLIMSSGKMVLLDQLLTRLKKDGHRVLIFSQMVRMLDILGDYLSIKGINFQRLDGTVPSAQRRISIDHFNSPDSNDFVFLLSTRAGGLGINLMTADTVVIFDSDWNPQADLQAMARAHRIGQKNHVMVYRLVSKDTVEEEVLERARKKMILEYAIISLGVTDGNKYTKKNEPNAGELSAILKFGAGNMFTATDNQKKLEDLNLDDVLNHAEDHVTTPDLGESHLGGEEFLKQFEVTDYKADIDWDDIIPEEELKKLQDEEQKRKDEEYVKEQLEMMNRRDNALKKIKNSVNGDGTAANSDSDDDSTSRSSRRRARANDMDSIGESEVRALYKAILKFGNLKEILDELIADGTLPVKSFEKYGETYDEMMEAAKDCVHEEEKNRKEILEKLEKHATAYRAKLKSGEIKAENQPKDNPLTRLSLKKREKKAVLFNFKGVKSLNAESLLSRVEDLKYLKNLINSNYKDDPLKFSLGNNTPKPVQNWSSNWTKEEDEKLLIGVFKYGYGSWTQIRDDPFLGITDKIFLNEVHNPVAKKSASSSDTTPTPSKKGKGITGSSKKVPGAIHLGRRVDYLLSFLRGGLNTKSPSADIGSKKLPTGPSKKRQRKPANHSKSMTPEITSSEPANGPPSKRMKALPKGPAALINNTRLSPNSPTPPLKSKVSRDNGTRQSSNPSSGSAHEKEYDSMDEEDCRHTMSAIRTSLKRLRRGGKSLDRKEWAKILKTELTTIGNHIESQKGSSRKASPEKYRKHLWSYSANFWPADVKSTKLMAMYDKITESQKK

Sequence of Protein translocase subunit SecA (Escherichia coli (strain K12)) (P10408 whole entry): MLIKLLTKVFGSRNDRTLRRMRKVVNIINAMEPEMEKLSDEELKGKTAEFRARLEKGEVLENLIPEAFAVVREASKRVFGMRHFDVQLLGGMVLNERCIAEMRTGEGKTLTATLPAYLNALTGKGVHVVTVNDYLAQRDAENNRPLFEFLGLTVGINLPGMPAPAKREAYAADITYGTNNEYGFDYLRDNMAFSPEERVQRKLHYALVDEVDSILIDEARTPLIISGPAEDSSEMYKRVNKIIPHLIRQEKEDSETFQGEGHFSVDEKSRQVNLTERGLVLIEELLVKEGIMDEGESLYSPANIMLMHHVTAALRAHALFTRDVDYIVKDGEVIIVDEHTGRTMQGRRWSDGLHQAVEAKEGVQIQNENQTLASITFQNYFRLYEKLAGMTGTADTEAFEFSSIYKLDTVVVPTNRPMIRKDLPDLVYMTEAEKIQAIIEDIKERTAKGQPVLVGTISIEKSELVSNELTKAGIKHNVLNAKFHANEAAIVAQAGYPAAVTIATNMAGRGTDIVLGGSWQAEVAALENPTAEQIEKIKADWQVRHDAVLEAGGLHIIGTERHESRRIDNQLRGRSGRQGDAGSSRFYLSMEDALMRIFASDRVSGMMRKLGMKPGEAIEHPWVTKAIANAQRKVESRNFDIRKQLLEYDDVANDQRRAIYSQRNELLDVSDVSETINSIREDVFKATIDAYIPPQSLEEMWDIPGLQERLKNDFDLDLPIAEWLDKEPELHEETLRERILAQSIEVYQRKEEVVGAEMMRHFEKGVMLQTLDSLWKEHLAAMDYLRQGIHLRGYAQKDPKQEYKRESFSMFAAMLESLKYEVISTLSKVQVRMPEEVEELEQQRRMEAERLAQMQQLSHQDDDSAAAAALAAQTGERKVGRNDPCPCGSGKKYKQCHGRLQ

Turning to `CCc1nc(CN(C)C2CCN(Cc3cnc(C)cn3)C2)no1` (stereo unspecified), the Percent Effect was 0.722% in [1]; 27.9% in [2]; -1.25% in [3]; -16.7% in assay [4]; 5.38% with Trypanosoma cruzi; -3.42% in assay [5]. Besides, the Percent Effect was 15.5% in assay [6]; 26.6% in the assay filed under Homo sapiens; 8.37% in [7]; 21.5% in assay [8]; -17% in assay [9].

Regarding `CCn1c(Cn2cncn2)nnc1C1CCN(Cc2ccncc2)CC1`, the Percent Effect was -5.1% in [1]; 5.41% in [2]; -3.24% in [3]; 1.13% in assay [4]; -0.489% with Trypanosoma cruzi; 2.73% in assay [5]. For the same compound, the Percent Effect in [6] is 4.72%; in the assay filed under Homo sapiens, -4.54%; in [7], 9.68%; in assay [8], 21%; in assay [9], -2.94%.

On to `COc1ccc(-c2nc(CN3CCOCS3(=O)=O)c(C)o2)cc1`, for which the Percent Effect was -1.22% in assay [1]; 8% in [2]; -8.87% in [3]; 2.98% in assay [4]; -4.58% in the assay with Trypanosoma cruzi; -3.12% in assay [5]. Besides, the Percent Effect in assay [6] is 14.8%; in the assay filed under Homo sapiens, 10.4%; in assay [7] it was 2.73%; in assay [8] it was 8.64%; in assay [9] it was -5.54%.

On to `CN(Cc1ccc(F)cc1)CC1(O)CCN(C(=O)c2cccn2C)C1` (stereo unspecified), for which the Percent Effect in assay [1] is -6.43%; in assay [2] it was 13.3%; in assay [3], 2.06%; in [4], 5.19%; with Trypanosoma cruzi it was 3.15%; in assay [5], -4.43%. In addition, the Percent Effect in assay [6] is 0.969%; in the assay listed under Homo sapiens, 3%; in assay [7], 6.38%; in assay [8], 8.97%; in assay [9] it was -9.32%.

For `CC(NC(=O)CNCCn1cccn1)c1ccc2c(c1)CCCC2` (stereo unspecified), the Percent Effect is -8.2% in assay [1]; 13% in assay [2]; -1.74% in assay [3]; 15.8% in assay [4]; 3.37% in the assay with Trypanosoma cruzi; -6.41% in [5]. Moreover, the Percent Effect is 9.46% in [6]; -3.61% in the assay listed under Homo sapiens; 12.6% in assay [7]; 26.8% in assay [8]; -9.3% in assay [9].

For `COc1ccc2c(c1)CCN(CCC(=O)NC1CCCCC1)CC2`, the Percent Effect in assay [1] was -1.36%; in assay [2], 2.7%; in [3], -5.04%; in assay [4], 1.78%; in the assay with Trypanosoma cruzi, 5.41%; in [5], -1.43%. Moreover, the Percent Effect was 15.3% in assay [6]; 14.6% in the assay listed under Homo sapiens; 6.88% in assay [7]; 12.2% in assay [8]; -1.4% in assay [9].

For the compound `CNC(=O)c1cnc(/C=C/c2cc(OC)cc(OC)c2)s1`, the Percent Effect in assay [1] was -6.6%; in assay [2], -5.41%; in [3], -2.31%; in [4], 7.75%; with Trypanosoma cruzi, -6.25%; in assay [5] it was 0.417%. The Percent Effect is 21.4% in [6]; 18.1% in the assay listed under Homo sapiens; 1.98% in assay [7]; -6.1% in assay [8]; -3.49% in assay [9].

As for `O=C(N1CCOCC1)[C@@]12CCO[C@@H]1CCN(CCN1CCCCC1)C2`, the Percent Effect in [1] is -0.594%; in [2], 14.7%; in assay [3], -0.279%; in assay [4], -2.46%; in the assay with Trypanosoma cruzi, 1.18%; in [5], -4.05%. In addition, the Percent Effect in [6] was 20.9%; in the assay filed under Homo sapiens it was -2.62%; in assay [7], -6.35%; in assay [8] it was 15.4%; in assay [9], -11.6%.

`CNc1nc(CNC(=O)Nc2ccccc2SC)cs1`: the Percent Effect in [1] is 1.51%; in assay [2], -2.63%; in [3], -1.33%; in assay [4], 0.229%; in the assay on Trypanosoma cruzi, -2.07%; in assay [5], 3.83%. In addition, the Percent Effect turned out to be 7.69% in assay [6]; 10.1% in the assay filed under Homo sapiens; 1.47% in [7]; 4.88% in assay [8]; 3.33% in assay [9].

As for `COCCC(=O)N1C[C@@H]2COC[C@]2(COCc2cccnc2)C1`, the Percent Effect in assay [1] is -1.17%; in [2] it was 13%; in assay [3] it was 1.86%; in assay [4] it was -1.48%; in the assay on Trypanosoma cruzi it was -14.7%; in assay [5] it was 12.3%. Also, the Percent Effect is 12% in [6]; 17.3% in the assay filed under Homo sapiens; -1.06% in assay [7]; 8.97% in [8]; -8.34% in assay [9].

As for `c1csc(CN2Cc3nccn3CC(Cn3cncn3)C2)n1` (stereo unspecified), the Percent Effect is 1.97% in [1]; 2.74% in assay [2]; 0.961% in assay [3]; 63.8% in [4]; -0.794% with Trypanosoma cruzi; 3.19% in assay [5]. Moreover, the Percent Effect in [6] was 11.2%; in the assay listed under Homo sapiens, -1.52%; in assay [7], 4.17%; in assay [8] it was 13.6%; in assay [9] it was -0.0341%.
